Data on 25 molecules can be found in PubChem BioAssay AID651629 (Sanford-Burnham Center for Chemical Genomics, 2012).

Some of the results follow. A number with no mark means an inactive call. Active and inactive are the calls of the source.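 Rule for the calls: active = mean inhibition across replicates of 40% or more; inactive = mean inhibition below 40%.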

The test is described as follows: TAG lipid buildup inhibition in H9c2 – cell-based, single concentration, Nile Red fluorescence, confirmation (AID 651629).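 Note: plate controls were DMSO only wells for no effect and Triacsin C treated wells for full effect.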 The conditions noted are these: H9c2 lipid accumulation, at 12.5 µM, stronger effect = higher value, cells loaded with 200 µM oleic acid.
`COc1cc(/C=C2\Oc3ccc(C#Cc4ccc(O)cc4)cc3C2=O)cc(OC)c1`: the inhibition was 103% (active). For `CN(/N=C/c1ccccc1)C(=S)c1ccccc1` the value was 12.5%; for `O=C(Nc1ccccc1)Oc1cccc2cccnc12`, -3.58%. As for `O=C(Nc1cc2c3c(c1)C1CCCC1CN3CC1CCCC21)c1ccc([N+](=O)[O-])cc1` (stereo not given), the figure is 56.6% (active); as for `O=C(Nc1ccc(-c2csc(Nc3cccc(C(F)(F)F)c3)n2)cc1)c1cccc(C(F)(F)F)c1`, 66% (active). For `CN(C)C(=O)c1cccc(-c2cnc3c(NC=O)cc(-c4ccc(C(=O)N5CCOCC5)cc4)cn23)c1` the value was 58% (active); for `CCOCCC(=O)Nc1ccc2c(c1)c(=O)n(C)n2-c1ccc2ccccc2c1`, 47.5% (active).

As to `COc1cc(NC(=O)c2cncc(-c3ccc(C#N)cc3)c2)cc(C(=O)Nc2cccc(C(F)(F)F)c2)c1`, the inhibition is 39.1%. For `CCOC(=O)N1CCN(C(=O)c2ccccc2N(Cc2ccccc2)S(=O)(=O)c2ccc(OC)cc2)CC1` the value was 64.1% (active). For the molecule `COC(=O)c1ccc(NCc2cc(O)ccc2O)cc1`, the inhibition is 29.9%. As for `CCCCN1C(=O)/C(=C/C=C2/C=Cc3ccccc3N2CC)SC1=S`, the figure is 127% (active); as for `C/C(=N\Nc1ccc(Cl)nn1)c1ccccc1O`, 66.4% (active); as for `COc1ccc2sc(-c3ccc(N(C)C)cc3)c(C#CCO)c2c1`, 85.7% (active). As for `Cc1cc(N/N=C\c2ccc(Br)cc2)nc(-n2nc(C)cc2C)n1`, the figure is 58.6% (active); as for `COC(=O)c1ccc(-c2c(-c3ccccc3)ncc3cc(OC)c(OC)cc23)cc1`, 13.2%; as for `C=CCNC(=S)N/N=C/c1ccc(C)s1`, 24.3%.

Consider `Cc1ccccc1NC(=O)CSc1nc2ccc(Nc3nc(N4CCOCC4)nc(N4CCOCC4)n3)cc2s1`, for which the inhibition is 77.3% (active).

For the molecule `C=CCn1c(SCc2c(C)noc2C)nc2sc3c(c2c1=O)CCC(C)C3` (stereo not given), the inhibition is 49.4% (active).

As to `COc1ccc2sc(-c3ccc(S(C)(=O)=O)cc3)c(C#Cc3cncn3C)c2c1`, the inhibition is 74.2% (active). As for `Cc1ccc(-c2nc3ccccc3[nH]2)cc1NC(=O)c1sc2ccccc2c1Cl`, the figure is 35.7%; as for `Cc1ccc(Sc2cc(N3CCOCC3)nc(-c3ccccc3)n2)cc1`, 62.5% (active). As for `CN(C)CC(O)COc1ccc(C(C)(C)c2ccc(OCC(O)CN(C)C)cc2)cc1` (stereo not given), the figure is 20.9%; as for `COc1ccc(CC(=O)Nc2ccc(-c3nnc(-c4ccc(C)cc4)o3)cc2)cc1`, 57.6% (active). As for `COc1ccc(Nc2cc(=O)oc3ccccc23)cc1`, the figure is 50.6% (active); as for `Cc1ccc(/C=N/NC(=S)Nc2cccc(S(=O)(=O)N(C)C)c2)o1`, 20.8%.
